# Screening data deposited in PubChem by National Center for Advancing Translational Sciences (NCATS).
# Most compounds without a hit are left out; they make up all but 12% or so of the library.
# Sfp inh = qHTS Assay for Inhibitors of Bacillus subtilis Sfp phosphopantetheinyl transferase (PPTase). Potency, µM, without a hit: largest response in the series, negative = inhibition, most hits filed as inhibitors. 4'-phosphopantetheinyl transferase ffp (Bacillus subtilis), Q9F4F7. hit rate 3.5% among 310,000. Biochemical Sfp PPTase activity, qHTS;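 further: the enzyme is Sfp with the accession as filed and its product quenches rhodamine fluorescence; 0% = enzyme reaction without inhibitor and -100% = no enzyme wells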
#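 With Hepes-Na pH 7.6 buffer containing 10 mM MgCl2, Sfp (15 nM) modified BHQ-2-YbbR (12.5 uM) using rhodamine-CoA (5 uM). Two reads 30 minutes apart at 525/598 nm yielded each well's rate.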
# HP1b chromo inh = HTS for Inhibitors of HP1-beta Chromodomain Interactions with Methylated Histone Tails; AlphaScreen HP1-beta / biotin-H3K9me3 peptide binding; AID 540317, 2011; Chromobox protein homolog 1 (Homo sapiens), P83916; hit rate 0.56% among 390,000; Potency, µM (top dose mostly 114 µM), without a hit: at the top dose activity change, negative = inhibition, most hits filed as inhibitors; further: nearly all actives have a fitted effect of over 70% in size
#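 HP1-beta protein (50 nM final) preincubated 30 min at room temperature with biotinylated H3(1-18)K9me3 peptide (50 nM) in PBS pH 7.4, 0.01% Tween-20, then compound added for 30 min. AlphaScreen streptavidin donor/nickel chelate acceptor beads (10 ug/mL final), 30 min dark, luminescence read.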
# JMJD2A Tudor inh = qHTS Assay for Inhibitors of JMJD2A-Tudor Domain. Lysine-specific demethylase 4A (Homo sapiens), O75164. AlphaScreen JMJD2A-Tudor / H3K4me3 peptide binding. Potency, µM (titrated, usually from 114 µM), inactives show top-dose activity change, negative = inhibition, usual class: inhibitors. hit rate 4.4% among 390,000; further: on the % scale 0 is the no-effect control and ±100 the full control effect; nearly all actives have a fitted effect of over 50% in size
# BAZ2B block = qHTS Assay for Inhibitors of BAZ2B; hit rate 4.4% among 360,000; AlphaScreen BAZ2B-H3K14Ac peptide displacement; Bromodomain adjacent to zinc finger domain protein 2B (Homo sapiens), Q9UIF8; Potency, µM (titrated, usually from 114 µM), inactives show at the highest dose activity change, negative = inhibition, actives largely listed as inhibitors; AID 504333, 2011; further: on the % scale 0 is the no-effect control and ±100 the full control effect; nearly all actives have a fitted effect of over 60% in size
#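 AlphaScreen luminescence quantifies BAZ2B engagement of H3K14Ac peptide; the protein and biotinylated peptide are both at 50 nM final, buffer PBS pH 7.4 with 0.01% Tween-20, all steps at room temperature.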
# L3MBTL1 block = qHTS Assay for the Inhibitors of L3MBTL1 | AlphaScreen L3MBTL1–H3K9me1 peptide binding | AID 485360, 2010 | hit rate 0.66% among 230,000 | Potency, µM (highest dose often 57.1 µM), for the others: at the top dose activity, negative = inhibition, hits mostly inhibitors | Lethal(3)malignant brain tumor-like protein 1 (Homo sapiens), Q9Y468; further: on the % scale 0 is the no-effect control and ±100 the full control effect; nearly all actives have a fitted effect of over 60% in size
#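 First, the protein-peptide complex forms for 30 min at room temperature (L3MBTL1 50 nM, biotinylated H3K9me1 peptide 75 nM). Next, compounds are pin-transferred and incubated 30 min. Finally, AlphaScreen beads are added and read after 30 min.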
# G9a inh = qHTS Assay for Inhibitors of Histone Lysine Methyltransferase G9a; Histone-lysine N-methyltransferase EHMT2 (Homo sapiens), Q96KQ7; G9a H3K9 monomethylation, AlphaScreen, 2 h; Potency, µM (top dose mostly 102 µM), inactives show at the highest dose activity, negative = inhibition, most hits filed as inhibitors; hit rate 8.8% among 350,000; further: on the % scale 0 is the no-effect control and ±100 the full control effect; nearly all actives have a fitted effect of over 75% in size
#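 G9a (20 nM) preincubated 15 min RT with compounds, then 500 nM biotinylated H3K9 peptide and 20 uM SAM added; 2 h RT reaction. Monomethyl-H3K9 product detected by AlphaScreen with anti-H3K9me1 antibody, streptavidin donor and anti-rabbit IgG acceptor beads.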
# * hit, by the source's call; u = inconclusive; x = no result shown; ! = not active in a repeat; [ ] = dose if it differs, or a comment. The call rests on the fitted dose curve; in most records, active means well fitted curve in the direction sought with a large enough effect; inconclusive means small, poorly fitted or top-dose-only effect, or another doubt; inactive means no such curve, though single readings can be large; an effect the other way counts as inactive or inconclusive. Potency means the concentration at half of the fitted maximal effect.
SMILES,Sfp inh,HP1b chromo inh,JMJD2A Tudor inh,BAZ2B block,L3MBTL1 block,G9a inh
O=[N+]([O-])c1ccc(-c2c[nH]c(=S)[nH]2)cc1,3.5µM*,u,u,-2%,u,2µM*
O=C(Nc1cccc([N+](=O)[O-])c1)c1cc2ccccc2cc1O,0%,36%,-7%[11.4 µM],50µM*,u,u
O=C(CNCc1cccs1)Nc1ccc(OC(F)(F)F)cc1,-27%,28µM*,4µM*,28µM*,x,-12%[2.33 µM]
COc1ccccc1CNc1ncnc2ccc(-c3ccc(C(=O)N(C)C)cc3)cc12,6%,x,x,x,x,-32%[0.501 µM]
Cc1nc(-c2coc3cc(C)c(N=O)c(O)c3/c2=N\N)cs1,u,20%,-25%,u,x,50µM*
CCCCn1c(N)c(N(CCOC)C(=O)CN2c3ccccc3CC2C)c(=O)[nH]c1=O (configuration not stated),19%,20%,-10%[57.1 µM],-19%,-6%,20µM*
CN(C)CCNc1ccc(CO)c2oc3ccc(O)cc3c(=O)c12,x,-3%,u,x,x,x
CCN(CC)S(=O)(=O)c1ccc(N2CCCC2)c(NC(=O)Cc2ccc(OC)cc2)c1,2%,7%,-11%,-26%,-7%,u
Cc1cc(NC(=O)COc2ccc(C)c(C)c2)no1,16%,12%,-5%,-2%,x,-4%
Cc1ccc(NCC(O)C(O)C(O)CO)c(N=Nc2ccccc2)c1C (configuration not stated),2%,u,u,11µM*,x,-45%[12.7 µM]
C/C(CC(=O)NC1CCCCC1)=N\NC(=O)c1ccccc1C,12%,30%,7%,-13%,x,40µM*
COc1cc(NS(=O)(=O)c2ccc(C)cc2C)cc(OC)c1OC,-3%,29%,-6%,u,-5%,79µM*
O=C1/C(=C/c2cccs2)SC(=S)N1N1CCOCC1,2%,35µM*,u,u,-21%,u
COc1ccc(CNC(=O)COC(=O)c2cc(-c3ccco3)nc3ccccc23)cc1,u,x,x,50µM*,x,10µM*
Nc1cccc(B(O)O)c1,10%,6%,u,x,x,x
COc1ccc(NC(=O)C2CCCN2C(=O)NC2CCCCC2)c(OC)c1 (configuration not stated),12%,53%,3%,-13%,x,18%
O=C(NCCN1CCOCC1)c1cc(Cl)ccc1Cl,1%,27%,-15%,-1%,0%,19%
CC1(C)CC(=O)c2cc(C#N)c(=O)n(-c3ccc(Cl)cc3)c2C1,x,36%,-7%,4%,x,14µM*
COC(=O)/C=C/C(=O)Nc1ccc(O)c(Cl)c1,-19%,13%,-18%,u,-11%,40µM*
O=C(O)c1ccc2c(c1)C1C=CCC1C(c1ccncc1)N2 (configuration not stated),u,27%,-3%,56µM*,x,u
CCCC(C)C(=O)Nc1cc(S(=O)(=O)N2CCCCC2)ccc1N1CCOCC1 (configuration not stated),x,31%,-12%,-3%,2%,4%[59 µM]
CC(Sc1ccc(Cl)cc1)C(=O)NNC(=O)c1ccccc1O (configuration not stated),22%,47%,-20%,-31%,x,6%
CC(C)c1nnc(NC(=O)C2CCN(C(=O)Nc3ccccc3)CC2)s1,17%,60%,-1%,-17%,x,-4%
CC(C)CN1CCC(=O)N([C@H](CO)Cc2ccccc2)CC1,11%,23%,-10%,1%[57.1 µM],-2%,u
Cc1[nH]c2ccc(C(=O)N3CCN(c4cccc(Cl)c4)CC3)cc2c1C,-1%,-5%,u,u,x,40µM*
SMILES,Sfp inh,HP1b chromo inh,JMJD2A Tudor inh,BAZ2B block,L3MBTL1 block,G9a inh
COc1ccc(C(=O)NNC2=CC(=O)CC(C)(C)C2)cc1OC,18%,21%,12%,-30%,-2%,8%[59 µM]
COC(=O)c1ccc(NC(=O)N2CCN(Cc3cc(=O)n4nc(-c5ccc(C)cc5)sc4n3)CC2)cc1,x,15%[57 µM],-11%,1%,x,21%[59 µM]
Cc1cccc(C(=O)Oc2c(Br)cc(Br)cc2/C=N/NC(=O)c2ccncc2)c1,10%,-6%,-21%[57.1 µM],-9%,x,23%
Cc1ccc(C(=O)c2cn(Cc3c(F)cccc3Cl)c3nc(C)ccc3c2=O)cc1,x,8%,-8%,-6%,x,-9%[59 µM]
CCOC(=O)c1ccc(NC(=O)c2nccnc2C(=O)O)cc1,-26%,15%,40µM*,u,29%,28µM*
Clc1cccc(Nc2nc(N3CCOCC3)nc(N3CCOCC3)n2)c1,1%,57%,-7%,-18%[57.1 µM],x,50µM*
CCN(Cc1ccc(N(C)C)cc1)C(C)C(=O)Nc1ccc(S(=O)(=O)N2CCCC2)cc1 (configuration not stated),x,-27%,32µM*,40µM*,u,20%[12.7 µM]
CN(C)Cc1c(O)ccc2c(=O)c(-c3ccc(Cl)cc3)coc12,3%,23%,u,-3%,-3%,x
Cc1cc(-c2ccccc2)nc(N/N=C/c2ccc(N(C)C)cc2)n1,x,u,35µM*,x,x,x
CCOc1ccccc1CN1CCN(Cc2[nH]c3ccccc3c2C)CC1CCO (configuration not stated),3%,-11%,u,-31%,-24%,71µM*
CCCCS(=N)(=O)CC[C@H](N)C(=O)O (some centres not stated),x,x,x,x,x,10µM*!
CCNC(=S)NNC(=O)c1cc(-c2ccccc2C)nc2ccccc12,-3%,8%,-33%,-3%[57.1 µM],-6%,u
COc1cccc(Nc2nc(-c3sc(NC(=O)c4ccccc4)nc3C)cs2)c1,-2%,u,79µM*,u,-7%,50µM*
